A selection: hits, their analogues and other compounds. The true share with any hit is near 5.7%.
FAS-TE inh: blocks the thioesterase domain of human fatty acid synthase | P49327 | recombinant FAS-TE, OMFH fluorogenic substrate, fluorescence endpoint | inhibition, % at 15 µM | 0.67% of 360,000 active | AID 602261;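 active means compounds whose normalised, plate-corrected inhibition of enzyme fluorescence in the single-dose primary screen is 50% or more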
Target sequence (P49327 whole entry, looked up, the tested form may be a part): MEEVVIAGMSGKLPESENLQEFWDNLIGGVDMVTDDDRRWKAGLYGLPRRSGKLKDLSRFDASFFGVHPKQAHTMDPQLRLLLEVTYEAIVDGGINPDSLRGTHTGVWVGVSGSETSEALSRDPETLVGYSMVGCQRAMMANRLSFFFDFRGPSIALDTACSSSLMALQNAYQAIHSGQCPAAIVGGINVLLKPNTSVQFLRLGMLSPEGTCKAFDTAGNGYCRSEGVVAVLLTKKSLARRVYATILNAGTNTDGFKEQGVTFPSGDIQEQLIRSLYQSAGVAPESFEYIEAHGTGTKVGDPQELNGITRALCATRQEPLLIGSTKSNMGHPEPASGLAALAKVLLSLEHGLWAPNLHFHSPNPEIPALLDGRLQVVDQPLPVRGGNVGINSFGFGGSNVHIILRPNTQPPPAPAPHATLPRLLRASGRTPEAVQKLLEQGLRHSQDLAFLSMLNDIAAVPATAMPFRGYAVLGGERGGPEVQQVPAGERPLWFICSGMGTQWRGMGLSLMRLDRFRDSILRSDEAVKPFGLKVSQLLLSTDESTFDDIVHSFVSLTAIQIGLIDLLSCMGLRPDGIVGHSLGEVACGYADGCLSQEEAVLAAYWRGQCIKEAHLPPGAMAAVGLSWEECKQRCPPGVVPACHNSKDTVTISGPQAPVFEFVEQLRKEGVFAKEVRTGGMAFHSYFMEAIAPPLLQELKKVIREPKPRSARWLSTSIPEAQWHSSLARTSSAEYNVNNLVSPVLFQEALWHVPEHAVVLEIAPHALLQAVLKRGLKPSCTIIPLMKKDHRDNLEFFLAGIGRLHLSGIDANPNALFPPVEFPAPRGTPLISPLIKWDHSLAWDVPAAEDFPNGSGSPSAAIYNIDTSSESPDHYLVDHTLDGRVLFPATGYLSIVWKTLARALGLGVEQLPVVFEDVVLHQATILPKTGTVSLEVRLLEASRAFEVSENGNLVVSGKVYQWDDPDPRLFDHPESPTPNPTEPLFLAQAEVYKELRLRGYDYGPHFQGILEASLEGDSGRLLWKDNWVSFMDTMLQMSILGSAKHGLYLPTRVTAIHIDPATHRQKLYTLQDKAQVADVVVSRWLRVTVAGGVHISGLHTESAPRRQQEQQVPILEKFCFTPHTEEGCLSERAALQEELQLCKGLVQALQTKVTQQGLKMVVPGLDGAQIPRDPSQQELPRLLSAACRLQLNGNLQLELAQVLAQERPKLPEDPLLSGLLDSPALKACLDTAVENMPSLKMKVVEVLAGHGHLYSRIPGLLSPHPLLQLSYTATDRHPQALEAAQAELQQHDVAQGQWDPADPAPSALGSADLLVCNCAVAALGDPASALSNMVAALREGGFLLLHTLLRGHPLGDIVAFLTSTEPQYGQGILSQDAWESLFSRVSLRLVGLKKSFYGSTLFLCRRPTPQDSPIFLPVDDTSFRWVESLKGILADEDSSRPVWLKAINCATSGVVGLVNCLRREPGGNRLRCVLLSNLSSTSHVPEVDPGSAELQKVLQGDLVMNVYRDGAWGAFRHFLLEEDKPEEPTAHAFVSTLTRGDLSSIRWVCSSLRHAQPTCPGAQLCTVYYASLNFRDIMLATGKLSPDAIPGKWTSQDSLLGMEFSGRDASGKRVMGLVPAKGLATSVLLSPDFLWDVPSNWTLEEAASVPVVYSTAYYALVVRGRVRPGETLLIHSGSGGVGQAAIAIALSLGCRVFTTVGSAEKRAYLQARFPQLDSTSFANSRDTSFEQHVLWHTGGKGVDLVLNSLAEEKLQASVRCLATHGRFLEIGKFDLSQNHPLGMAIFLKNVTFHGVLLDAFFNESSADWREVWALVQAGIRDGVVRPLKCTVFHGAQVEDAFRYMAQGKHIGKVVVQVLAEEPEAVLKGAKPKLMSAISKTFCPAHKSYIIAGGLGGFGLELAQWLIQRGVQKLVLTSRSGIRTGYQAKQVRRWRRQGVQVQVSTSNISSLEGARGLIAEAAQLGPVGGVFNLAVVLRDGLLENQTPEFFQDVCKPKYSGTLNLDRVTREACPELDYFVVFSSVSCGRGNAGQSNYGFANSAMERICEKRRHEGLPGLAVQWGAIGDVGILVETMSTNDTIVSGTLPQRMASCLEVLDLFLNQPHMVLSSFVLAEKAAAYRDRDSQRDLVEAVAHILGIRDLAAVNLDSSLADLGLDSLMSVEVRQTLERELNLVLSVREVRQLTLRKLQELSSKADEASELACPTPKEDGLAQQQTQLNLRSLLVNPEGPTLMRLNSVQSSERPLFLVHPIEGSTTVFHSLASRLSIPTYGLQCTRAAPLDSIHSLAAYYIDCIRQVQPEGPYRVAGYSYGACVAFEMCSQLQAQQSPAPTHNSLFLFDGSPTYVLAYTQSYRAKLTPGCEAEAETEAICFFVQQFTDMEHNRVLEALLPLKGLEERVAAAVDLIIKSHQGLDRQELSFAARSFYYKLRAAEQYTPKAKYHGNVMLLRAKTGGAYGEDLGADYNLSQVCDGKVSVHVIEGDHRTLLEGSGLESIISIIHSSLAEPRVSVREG
Myeloid diff MLP: promotes myeloid progenitor differentiation; AID 624256; ER-HoxA9 myeloid progenitors, lysozyme-GFP differentiation, flow cytometry; 1% of 360,000 active; calls only at 10 µM;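 active means normalized GFP-positive differentiation at or above the plate's own cutoff, the solvent-only control mean plus 3 SD; inconclusive means no clear call, values can overlap the other calls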;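 further: cells exposed to compound for four days before flow analysis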
GRIN3A LBD mod: NR3A (human) ligand-binding domain modulation; NR3A LBD differential scanning fluorimetry, Tm shift; 0% = protein alone, 100% = glycine-bound protein; Tm shift relative to glycine control, % at 25 µM; 2.5% of 340,000 active; AID 1259313;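 active means melting temperature shift of at least 10% of the positive control shift, at one fixed dose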
rCAG RNA binder: molecules binding r(CAG) RNA repeats; 1.3% of 370,000 active; r(CAG) RNA repeat, TO-PRO-1 dye displacement fluorescence; inhibition, % at 3 µM;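 active means inhibition above the plate cutoff, the mean of all test compounds on that plate plus 3 SD, cut at about 35% in these data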;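 further: higher means more dye released from RNA so lower well fluorescence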
MPTP block: permeability transition pore inhibition | isolated mouse mitochondria, Ca2+ swelling absorbance, 30 min | inhibition, % at 10 µM | 1.4% of 360,000 active;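 active means inhibition of 50% or more, scaled per plate between neutral and stimulator controls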
A number is an active result; - = inactive; ? = inconclusive; . = no result shown; + = active, no number.

SMILES	FAS-TE inh	Myeloid diff MLP	GRIN3A LBD mod	rCAG RNA binder	MPTP block
COc1ccccc1C(=O)NCC(=O)OCC(=O)c1ccc2c(c1)-c1ccccc1C2	-	-	-	-	-
COc1cccc(CNC(=O)C2CCN(c3ncnc4c3nc3n4CCCCC3)CC2)c1	-	-	-	-	-
Cc1cc(Br)cn2c(Cc3ccccc3)c(-c3ccccc3)nc12	-	-	.	-	-
O=C(O)c1cc2nc3c(c(C(F)(F)F)n2n1)CCc1ccccc1-3	-	-	11	-	-
FC(F)(F)c1cc(C(F)(F)F)c2ccc(N/N=C/c3ccccc3)nc2n1	-	-	-	-	-
Cc1cc2nc(CCN(C(=S)NCC3CCCO3)C3CCCC3)[nH]c2cc1C (stereo not given)	-	-	-	-	-
COC(=O)c1ccc(/C=N/NC(=O)c2ccc3nc[nH]c3c2)cc1	-	-	11	-	-
CN(CC(=O)Nc1ccc(Cl)cc1)C(=O)c1ccc(NS(=O)(=O)c2ccc3[nH]c(=O)[nH]c3c2)cc1	-	-	-	-	-
COc1ccc2cc(C(=O)Nc3ccc(O)cc3)sc(=O)c2c1OC	-	-	30.7	-	-
CCOc1cccc(NC(=O)c2cccc(F)c2)c1	-	-	10	-	-
O=C(Nc1cccnc1)OCc1ccccc1	-	-	-	-	-
COCCN1Cc2cc(C(=O)OC)c3c(c2C1=O)c1cc(OC)ccc1n3S(C)(=O)=O	.	.	.	-	.
O=C(N/N=C/c1ccc(F)cc1)c1cccc(NC(=O)c2ccc(F)cc2)c1	-	-	33	-	-
CSCC[C@H](NC(=O)Cc1ccc(Cl)cc1)C(=O)N1CCC2(CC1)NCCc1[nH]cnc12	-	+	-	-	-
COc1ccccc1CCNC(=O)C(=O)NCC1OCCN1S(=O)(=O)c1ccc2c(c1)OCCO2 (stereo not given)	-	-	-	-	-
CCOC(=O)c1c(NC(=O)COc2cccc3c2CCN(C)C3=O)sc2c1CCC2	-	+	-	-	-
CCc1nc(Nc2cccc(F)c2)c2oc3ccccc3c2n1	-	-	12	-	-
O=C(Nc1cccc(NC(=O)c2ccco2)c1)c1cccc(Br)c1	-	-	15	-	-
O=C(NCc1ccccc1)C(C1CC1)n1c(-c2cccs2)nc2ccccc21 (stereo not given)	.	-	.	-	-
CCN(C(=O)CCc1cn(CC)c2ccccc12)c1ccc(Oc2cccnc2)cc1	.	.	.	-	.
CN(C)CCCNc1ncnc2c1cnn2Cc1ccccc1Cl	-	-	-	-	-
CCOC(=O)C1=C(C(=O)OCC)C2N(Cc3ccc(C#N)cc3)c3ccccc3[C@@]23C[C@@H](C(=O)OC)N(S(=O)(=O)c2cccs2)C3=N1 (stereo not given in full)	.	.	.	-	.
CCCNC(=O)Cn1c(=O)/c(=C/c2ccc(-c3ccc([N+](=O)[O-])cc3)o2)s/c1=C\C(=O)C(C)(C)C	-	+	-	-	-
CC(C)[C@@H]1CC[C@@H](C)C[C@H]1OC[B-](F)(F)F	.	.	.	-	.
CC(=O)C(Cc1ccc(Cl)nc1)(Cc1ccc(Cl)nc1)C(C)=O	-	+	-	-	-
SMILES	FAS-TE inh	Myeloid diff MLP	GRIN3A LBD mod	rCAG RNA binder	MPTP block
O=C(Nc1ccc(O)c(-c2nc3ccccc3o2)c1)C1(c2ccccc2)CCCC1	-	+	-	.	-
CCN(CC)c1ccc(SS(=O)(=O)O)cc1	-	-	-	-	-
O=C(Nc1ccc(Cl)cc1)Nc1ccon1	-	-	14	-	-
Cc1ccc(NC(=O)CCc2nnc3ccc(NCc4ccco4)nn23)cc1F	-	+	-	-	-
CS(=O)(=O)N(Cc1ccc(Cl)cc1)c1ccc(C(=O)N/N=C/c2cc3ccccc3nc2Cl)cc1	-	-	10	-	-
Cc1cn2c(N)c(/C=C3\C=Nc4ccccc43)c(=O)nc2s1	-	-	16	-	-
O=C(NCc1ccccc1)c1n[nH]nc1-c1ccccc1O	-	+	-	-	-
COc1cc(N=c2ssnc2Cl)cc(OC)c1OC	-	-	-	-	-
CC(=O)Nc1ccc(-c2csc(Nc3ccc(Cl)cn3)n2)cc1	-	-	26	-	-
COc1ccc(OC)c(S(=O)(=O)N(CCc2ccc(OC)c(OC)c2)Cc2cccs2)c1	.	.	.	-	.
O=c1cc(O)c2sc(Nc3ccc(F)c(Cl)c3)nc2[nH]1	-	-	-	35	-
COc1ccc2c(c1)[C@H]1[C@H](CO2)[C@H](c2ccccc2)[C@]2(C)C(=O)Nc3ccc(C)cc3C(=O)N12	-	-	-	-	-
Cc1cccc(C(=O)Nc2ccc(C(=O)N/N=C/c3ccc4c(c3)OCO4)cc2)c1	-	-	24	-	-
COc1cc(/C=C(\C#N)c2nc(-c3cc4ccccc4oc3=O)cs2)ccc1O	-	+	-	-	-
O=[N+]([O-])c1ccc(N/N=C/c2ccc(OCc3cccc4ccccc34)cc2)nc1	-	-	28	-	-
CCOc1cc(C)c(S(=O)(=O)NC2CC(C)(C)NC(C)(C)C2)cc1C	-	-	-	-	-
Cc1ccc(NC(=O)c2nnn(CC(=O)Nc3ccccc3)c2N)cc1C	-	+	-	-	-
O[C@H]1CN(CC2CCCCC2)[C@@H](c2ccc(Cl)cc2)C[C@@H]1n1cc(C2CC2)nn1	-	-	.	-	-
O=S(=O)(Nc1nc2ccccc2nc1Cl)c1ccc2ccccc2c1	-	-	-	49	-
CCCCP(=O)(CCCC)c1ccccc1C(=O)O	.	-	12.2	-	.
Cc1nnc(-c2cccc(Br)c2)c2cn(-c3ccccc3)nc12	-	+	-	-	-
COc1cc2cc(C(=O)Nc3ccc4c(c3)OCCO4)[nH]c2cc1OC	-	-	11	-	-
COC(=O)c1cc2c(c3c4cc(OC)ccc4n(S(=O)(=O)c4cccc(C)c4)c13)C(=O)N(Cc1ccc(C(F)(F)F)cc1)C2	.	.	.	-	.
CCOc1ccc(NC(=S)NCCCc2ccccc2)cc1	-	-	-	-	-
Cc1ccc(NC(=O)c2ccc(-c3nn(C)c(=O)c4ccccc34)cc2)cc1	-	+	-	-	-
SMILES	FAS-TE inh	Myeloid diff MLP	GRIN3A LBD mod	rCAG RNA binder	MPTP block
C[C@H]1CN(c2ccccc2)C(=O)[C@@H]1CC(=O)Nc1ccc(Br)cc1	-	-	.	-	-
COc1cc(NS(=O)(=O)c2ccc(NC(=S)NC(=O)c3ccc(F)cc3)cc2)nc(OC)n1	-	-	-	-	-
O=C(CSc1nnc(-c2ccccc2)n1-c1ccc(Cl)cc1)NNC(=S)Nc1ccccc1	-	-	-	-	-
Cc1cc2c(c(=O)o1)[C@@]1(C(=O)N(C)c3ccc([N+](=O)[O-])cc31)C1=C(CCCC1=O)O2	.	.	.	-	.
O=C(OCc1cn(Cc2ccc(F)c(F)c2)nn1)N1CCOCC1	.	.	.	-	.
CC(C)CCNC(=O)C(c1ccco1)N(CCCO)C(=O)Cn1nnc(-c2ccc(F)cc2)n1 (stereo not given)	-	-	-	-	-
COC(=O)c1c(N)n(-c2ccc(NC(C)=O)cc2)c2nc3ccccc3nc12	-	+	-	-	-
COc1ccc(/C=C(\NC(=O)c2ccc(OC)cc2)C(=O)NC(CCSC)C(=O)O)cc1 (stereo not given)	-	-	-	-	-
O=C(CN(c1ccc(Cl)c(C(F)(F)F)c1)S(=O)(=O)c1ccccc1)N1CCOCC1	-	-	14.0	-	-
COc1ccc(NC(=O)Cn2nnc(C(=O)NCc3ccc(C)cc3)c2N)cc1OC	-	-	-	-	-
Cc1ccc(OCC(=O)Nc2ccc3oc(=O)ccc3c2)cc1	-	-	-	-	-

Compound activity (PubChem BioAssay)
